# hcDAF-12 act = H. contortus DAF-12 nuclear receptor activators, primary screen, cell-based, luminescence, HEK293, lit1-tk-luc reporter; activation, % at 6.8 µM; AID 652067, 2013; HEK293 hcDAF-12 lit1-tk-luc reporter; 0% DMSO, 100% Δ7-dafachronic acid; 1.4% of 370,000 active;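 active = activation above the mean of all tested compounds plus 3 SD, cut at about 5.5% in these data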
# DAX1 inh-1 = DAX1 (NR0B1) inhibitors, primary screen, cell-based, HEK293, Gal4-DAX1, luciferase luminescence. Nuclear receptor subfamily 0 group B member 1 (Homo sapiens), P51843. HEK293 Gal4-DAX1 luciferase reporter. inhibition, % at 6.75 µM. 0.99% of 340,000 active;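 active = inhibition above the mean over all tested compounds plus 3 SD, cut at about 4.2% in these data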;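 note: inhibition shows as a rise in luminescence from relieved DAX1 repression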
# FXN GAA850 act = FXN promoter activators, primary screen, cell-based, luciferase luminescence, HEK293 lucGAA850; 0.56% of 360,000 active; HEK293 lucGAA850 FXN promoter luciferase reporter, 24 h; percent of 10 µM SAHA response; activation, % at 6 µM;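 active = activation above the average of all compounds screened plus 3 SD, cutoff fixed separately per campaign, cut at about 7.5% in these data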
# DAX1 inh-2 = DAX1 (NR0B1) inhibitors on StAR promoter, primary screen, cell-based, luminescence, SF-1 (NR5A1), full-length DAX-1; HEK293T StAR-luciferase reporter, SF-1/DAX-1 repression relief; inhibition, % at 6.8 µM; 1.1% of 370,000 active;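 active = inhibition above the mean over all tested compounds plus 3 SD, cut at about 3.6% in these data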;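 note: higher inhibition means more luminescence from relief of DAX-1 repression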
# hgDAF12 agonist = H. glycines DAF-12 receptor agonists, primary screen, cell-based, luminescence, HEK293, GAL4 fusion, UAS-luciferase; activation, % at 6.8 µM; 1.8% of 370,000 active; HEK293 GAL4-hgDAF12 UAS-luciferase reporter, agonist luminescence; normalized to butyrate control; Nuclear hormone receptor DAF-12 (Heterodera glycines), GAL4 fusion; AID 687014, 2013;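 active = activation above a cutoff set at the mean of all screened compounds plus 3 SD, cut at about 10% in these data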
# ssDAF12 agonist = S. stercoralis DAF-12 nuclear receptor activators, primary screen, cell-based, luminescence, HEK293, GRIP1 co-expression, lit1-tk-luc; Nuclear hormone receptor DAF-12 (Strongyloides stercoralis); HEK293 ssDAF-12/GRIP1 lit1-tk-luc reporter; % of 3 µM dafachronic acid response; activation, % at 6.8 µM; 1% of 370,000 active;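 active = activation above the mean over all tested compounds plus 3 SD, cut at about 0.9% in these data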
# hgDAF12 conf = H. glycines DAF-12 receptor agonists, confirmation, cell-based, luminescence, HEK293, GAL4-LBD fusion. shares compounds with hgDAF12 agonist. HEK293 GAL4-hgDAF12 luciferase reporter, agonist mode; percent of butyrate response. activation, % at 6.8 µM. 80% of 3,300 active;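 active = mean activation over triplicate wells above the hit cutoff derived from the earlier primary screen, cut at about 11% in these data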
# LXRb DAF12 ctr = LXR agonists, Gal4 luciferase reporter, confirmation, counter-screen for hgDAF-12 agonist project, cell-based, luminescence, HEK293, H. glycines campaign. activation, % at 6.8 µM. 3,300 tested, under 10 active. shares compounds with hgDAF12 agonist. 24 h;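 active = mean activation of the triplicate above a set limit carried over from the primary screen, none filed active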
# Target sequence (P55055 whole entry, looked up, the tested form may be a part): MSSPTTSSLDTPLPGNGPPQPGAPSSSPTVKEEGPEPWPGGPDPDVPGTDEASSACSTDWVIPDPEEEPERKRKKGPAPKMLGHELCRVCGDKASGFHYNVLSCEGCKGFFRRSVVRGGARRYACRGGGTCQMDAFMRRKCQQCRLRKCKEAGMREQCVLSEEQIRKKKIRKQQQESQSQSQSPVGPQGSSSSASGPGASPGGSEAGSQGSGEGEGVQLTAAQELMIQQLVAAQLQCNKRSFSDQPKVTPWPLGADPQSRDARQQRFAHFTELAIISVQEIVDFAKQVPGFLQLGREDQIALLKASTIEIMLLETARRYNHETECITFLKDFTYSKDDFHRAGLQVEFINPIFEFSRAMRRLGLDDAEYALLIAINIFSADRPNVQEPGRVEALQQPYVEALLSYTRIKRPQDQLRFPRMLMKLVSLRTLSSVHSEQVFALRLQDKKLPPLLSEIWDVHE
# A number is an active result; . = inactive; / = not tested or not shown. Most compounds without a hit are left out; they make up all but 4.5% or so of the library.
SMILES,hcDAF-12 act,DAX1 inh-1,FXN GAA850 act,DAX1 inh-2,hgDAF12 agonist,ssDAF12 agonist,hgDAF12 conf,LXRb DAF12 ctr
COc1ccc(/C(N)=N/OC(=O)c2ccco2)cc1OC,.,.,.,.,18,.,13,.
Cc1ccc(-c2nc(-c3ccncc3)no2)cc1,.,.,.,.,15,.,15,.
CCCN1CC(=O)N2[C@H](C[C@@]3(n4ccc5ccccc54)c4ccccc4N(S(=O)(=O)c4ccccc4)[C@@H]23)C1=O,.,/,/,.,.,.,/,/
O=C(O/N=C1/CCCc2occc21)c1ccccc1,.,.,.,.,.,.,/,/
Cc1ccccc1-c1nc2cc(N)ccc2o1,.,.,.,.,15,.,13,.
COC(=O)[C@]12C[C@H](CC(=O)N3CCN(C(=O)c4ccco4)CC3)C(=O)N(Cc3ccc(Cl)cc3Cl)C1=C[C@H](COCc1ccccc1)O[C@@H]2C,.,/,/,.,.,.,/,/
CCOC(=O)[C@]12CCC=C1N(Cc1ccco1)C(=O)[C@H](CC(=O)N1CCN(C(=O)c3ccco3)CC1)C2,.,/,/,.,.,.,/,/
CN=c1scc(-c2cccs2)n1/N=C/c1ccc(O)c(O)c1O,6.1,.,.,.,14,.,11,.
O=C(CSc1nnc(-c2ccccc2)n1Cc1ccco1)Nc1ccc(OCc2ccccc2)cc1,.,/,/,.,.,.,/,/
Cc1nnsc1Sc1ccccc1,.,.,.,.,.,.,/,/
O=C(Nc1ccc(Cl)cn1)c1cccc(F)c1,.,.,.,.,17,.,17,.
COc1ccc(OC)c(S(=O)(=O)N2CCCC(C(=O)N3CCN(Cc4ccccc4)CC3)C2)c1 (stereo not given),.,/,/,.,.,.,/,/
CCOc1ccc(-c2cc(C(=O)N3CCN(C)CC3)c3ccccc3n2)cc1,.,.,.,.,.,.,/,/
CN(C)c1cccc(/C=C2\CC3(OC(=O)c4ccc(Cl)cc4)CCCN2C3)c1 (stereo not given),.,/,/,.,.,.,/,/
COc1ccc(S[C@]2(C(=O)N(C)C)CC(=O)N(c3ccsc3)[C@@H]2c2ccc(OC)cc2)cc1,.,/,/,.,.,.,/,/
Cc1cnc(NC(=O)c2ccc(OCC3CCCO3)cc2)s1 (stereo not given),.,.,.,.,.,.,/,/
Cc1nc(Nc2ccccc2)sc1C(=O)c1ccc(F)cc1,.,.,.,.,.,.,/,/
CCOC(=O)c1ccc(Nc2ncccc2[N+](=O)[O-])cc1,6.0,.,.,.,18,1.7,19,.
O=C(O)C1CC(c2ccccc2)=NO1 (stereo not given),.,.,.,.,.,.,/,/
Cc1cc(C(=O)Nc2cnc3ccccc3c2)ccc1[N+](=O)[O-],.,.,.,.,15,.,17,.
COc1ccc(CN2C(=O)N3Cc4ccccc4C3CS2(=O)=O)cc1 (stereo not given),.,/,/,.,.,.,/,/
CC1(C)CC(=O)C=C(c2cccc(O)c2)C1=O,.,.,.,.,.,.,/,/
Cc1ccsc1/C=N/NC(=O)c1sccc1C,7.2,.,.,3.7,13,1.6,18,.
COC(=O)[C@]12C[C@H](CC(=O)N3CCSCC3)C(=O)N(CCC3=CCCCC3)C1=C[C@H](C(C)C)O[C@@H]2C1CC1,.,/,/,.,.,.,/,/
Cc1ccc(NC(=O)CSc2ccccc2NC(=O)c2cccc(Cl)c2)cc1Cl,.,.,.,.,.,.,/,/
SMILES,hcDAF-12 act,DAX1 inh-1,FXN GAA850 act,DAX1 inh-2,hgDAF12 agonist,ssDAF12 agonist,hgDAF12 conf,LXRb DAF12 ctr
COC(=O)C1CCCN(C(=O)C2CCN(S(=O)(=O)c3ccc([N+](=O)[O-])cc3)CC2)C1 (stereo not given),.,/,/,.,.,.,/,/
Cc1c(C(=O)Nc2ccccc2F)cnn1-c1ccccc1,.,.,.,.,13.6,.,12.8,.
CCCCNc1ncnc2c1cnn2-c1ccc(Cl)cc1,.,.,.,.,16,.,24,.
CCCC[C@H](C(=O)N(C)c1ccccc1)[C@@H](O)c1ccc2ccccc2c1,.,/,/,.,.,.,/,/
Cc1cccc(NC(=O)COc2ccc(Br)cc2/C=N/O)c1,.,.,.,.,15,.,11,.
O=C(CSc1nnc(COc2ccccc2)n1Cc1ccco1)Nc1ccc2c(c1)OCO2,.,/,/,.,.,.,/,/
CCOC(=O)c1cnc(SCCc2ccccc2)nc1N,.,.,.,4.5,16,1.4,20,.
O=C(/C=C/c1ccc(Br)o1)Nc1nccs1,5.8,.,.,.,14.4,.,14.6,.
O=C(Nc1nc(-c2ccccc2)cs1)c1ccco1,.,.,.,.,.,.,/,/
O=C(Nc1ccc(NC(=O)c2ccco2)nc1)c1cccc(F)c1,.,.,.,.,13,.,16,.
O=C(CSC1CCc2ccccc21)NNC(=O)Nc1ccc(Cl)cc1 (stereo not given),6.5,/,/,.,16.2,.,.,.
N#Cc1ccc(/C=C2\CC3(OC(=O)C4CCCC4)CCCN2C3)cc1 (stereo not given),.,/,/,.,.,.,/,/
Cc1ccccc1OCCNC(=O)c1ccc2ccccc2n1,.,.,.,.,15,.,12,.
CCOC(=O)N1CCN(C(=O)Nc2ccc3nc(C)sc3c2)CC1,.,.,.,.,.,.,/,/
O=C(COc1ccccc1[N+](=O)[O-])Nc1ccc(Br)cc1,.,6.8,.,.,16.4,.,11.3,.
COC(=O)c1sc(NC(=O)c2ccc(C)o2)nc1C,.,.,.,.,14,.,10,.
O=C(c1cc2ccccc2o1)N(Cc1ccco1)Cc1cccs1,.,.,.,.,.,.,/,/
C[C@H]1[C@@H](N(C)C)CC[C@@]23CCCN2C(=O)CCC[C@@H]13,.,/,/,/,.,.,/,/
CC1CC1c1ccc(/C=C(\C#N)C(=O)Nc2ccc(Cl)cc2)o1 (stereo not given),.,.,.,.,14,.,14,.
Cc1cc(C(=O)CSc2nnnn2C)c(C)n1-c1cccc(F)c1,.,.,.,.,14,.,15,.
CCOc1ccc(-n2c(COc3ccc(C)cc3)nnc2SCC(=O)c2ccc3ccccc3c2)cc1,.,/,/,.,.,.,/,/
O=[N+]([O-])c1cccc(-c2cc3ccccc3[nH]2)c1,.,.,.,.,.,.,/,/

# Compound activity (PubChem BioAssay)
